40 compounds from PubChem BioAssay AID1224861 (National Center for Advancing Translational Sciences (NCATS), 2016) can be followed below.

Results filed as inconclusive are left out. Calls of active or inactive are those of the source. The call rests on the fitted dose curve; in most records, active means well fitted cell-killing curve with a large enough effect; inconclusive means small, poorly fitted or top-dose-only effect, or effect the other way; inactive means flat fitted curve, though single readings scatter.

This experiment can be described thus: Compound cytotoxicity measured by an ATP content assay as a counter-screen for lead compounds in human astrocytes. The settings on record: human astrocytes viability, ATP luminescence; series mostly up to 46.1 µM; activity change, negative = cytotoxicity: at the top concentration. The protocol:
National Center for Advancing Translational Sciences [NCATS] Johns Hopkins University School of Medicine Florida State University Assay Overview: Many compounds can cause cytotoxicity at high compound concentrations. […] The compound cytotoxicity may also cause side effects or toxicity in human. Thus, the compound cytotoxicity needs to be measured in each cell type and each compound incubation time - same as these in the compound screening assay. The compound cytotoxicity can be measured by cell viability assays such as the ATP content assay. We use an ATP content assay kit for cell viability measurement. It measures ATP content (level) in human astrocytes using a luminescence readout that is proportional to viable cell numbers. Decrease in the luminescence signal after the compound treatment indicates reduced cell viability and cell death caused by compound treatment.
Assay Protocol Summary: The medium for astrocytes contains AM basal medium (ScienCell, Cat.# 1801), AGS (ScienCell, Cat.# 1801), 10% FBS, and 1% Pen/Strep. The ATP content assay kit (PerkinElmer, Cat.# 6016731) was used to determine cell viability. The reagent was reconstituted and prepared as described by the manufacturer. Cells were seeded in 384- or 1536-well assay plates and cultured at 37 C with 5% CO2 for 16 to 20 hours. The typical cell seeding density in the 1536-well plate assay is 350 cells/well in 3 ul medium for astrocytes in the tissue cultured treated/PDL coated plates. Compounds were added to cells and incubated for a specific time such as 6, 24, or 72 hours before addition of the reagent mixture of the ATP content assay kit at 1:1 ratio. After incubation at room temperature for 10 minutes, the luminescence intensity in assay plates was measured using a ViewLux plate reader (PerkinElmer). […] The percentage inhibitions of the decreased cell viability by small molecules were then calculated that indicate compound cytotoxicity.
A general note: The purpose of a counterscreen is to sort out artefacts and off-target activity.
Take `O=C1C(Cl)=C(NCCN2CCOCC2)C(=O)c2ncccc21`: the Potency was 7.74 µM (active).

`COc1cc2nc(N3CCN(C(=O)C4CCCO4)CC3)nc(N)c2cc1OC` (stereo not given): the “activity change, negative = cytotoxicity” value is 10.5% (inactive).

Take `CN(C)c1ccc2cc(C(=O)N[C@@H](CCCN=C(N)CCl)C(=O)NCc3ccccc3)ccc2c1`: the “activity change, negative = cytotoxicity” value was 16.8% (inactive).

Take `Cc1c(NC(=O)c2ccc(C(C)(C)C)cc2)cccc1-c1cn(C)c(=O)c(Nc2ccc(C(=O)N3CCOCC3)cc2)n1`: the “activity change, negative = cytotoxicity” value is -12.9% (inactive).

Regarding `O=C(O)[C@@H](c1ccc(OCc2ccc3ccccc3n2)cc1)C1CCCC1`, the “activity change, negative = cytotoxicity” value is 1.24% (inactive).

In the case of `CCCS(=O)c1ccc2nc(NC(=O)OC)[nH]c2c1` (stereo not given), the “activity change, negative = cytotoxicity” value is -0.17% (inactive).

In the case of `O=C1c2ccccc2-[n+]2ccc3c([nH]c4ccccc43)c21`, the Potency is 4.35 µM (active).

With `O=C(Nc1ncc([N+](=O)[O-])s1)c1cccs1`, the “activity change, negative = cytotoxicity” value is -6.69% (inactive).

As for `O=C(O)c1ccccc1NCCc1ccccc1`, the “activity change, negative = cytotoxicity” value is 11.8% (inactive).

For `CC(=NNC(=S)N1CCC1)c1ccccn1`, the Potency is 17.3 µM (active).

For `CC(C(=O)O)c1ccc(-c2ccccc2)c(F)c1` (stereo not given), the “activity change, negative = cytotoxicity” value was 18.4% (inactive).

In the case of `Cc1cccc(/C=C/c2ccccc2)n1`, the “activity change, negative = cytotoxicity” value was -12.8% (inactive).

Take `Cc1oncc1C(=O)Nc1ccc(C(F)(F)F)cc1`: the “activity change, negative = cytotoxicity” value was -12.6% (inactive).

For `CC1(C)Cc2c(sc(NC(=S)NC(=O)c3ccccc3)c2C(=O)O)CO1`, the “activity change, negative = cytotoxicity” value is 1.95% (inactive).

As for `CC(C(=O)O)c1ccc(C(=O)c2cccs2)cc1` (stereo not given), the “activity change, negative = cytotoxicity” value is -16.1% (inactive).

Take `O=C1c2ccccc2C(=O)c2c1ccc(O)c2O`: the “activity change, negative = cytotoxicity” value is -2.34% (inactive).

Regarding `Nc1nc2ccc([N+](=O)[O-])cc2s1`, the “activity change, negative = cytotoxicity” value is 7.77% [at 88.3 µM] (inactive).

As to `CCCCC1C(=O)N(c2ccccc2)N(c2ccc(O)cc2)C1=O` (stereo not given), the “activity change, negative = cytotoxicity” value was -16.9% (inactive).

`CN1CCN(c2cc3c(nn2)Oc2ccccc2N3C)CC1`: the “activity change, negative = cytotoxicity” value was 9.89% [at 23.8 µM] (inactive).

With `COc1cc2nc(-c3ccc(N4CCN(C)CC4)cc3)nc(NCCN3CCOCC3)c2cc1OC`, the “activity change, negative = cytotoxicity” value is -8.43% (inactive).

As to `C[C@@H](N)c1ccc(C(=O)Nc2ccnc3[nH]ccc23)cc1`, the “activity change, negative = cytotoxicity” value is -11.5% (inactive).

As to `Cc1cc(O)c2c(c1)C(=O)c1cc(O)cc(O)c1C2=O`, the “activity change, negative = cytotoxicity” value was 7.02% (inactive).

With `CC(C)OC(=O)CCCC=CC[C@@H]1[C@H](C=C[C@@H](O)COc2cccc(C(F)(F)F)c2)[C@H](O)C[C@@H]1O`, the “activity change, negative = cytotoxicity” value is 8.58% (inactive).

With `O=c1c(-c2ccc(O)cc2)coc2cc(OC3O[C@H](CO)[C@H](O)[C@H](O)[C@H]3O)cc(O)c12` (stereo not given in full), the “activity change, negative = cytotoxicity” value was -29.9% (inactive).

Take `Nc1cc(C(F)(F)F)ccc1S`: the “activity change, negative = cytotoxicity” value was -10.8% (inactive).

Consider `C[C@@H]1CCN(C(=O)CC#N)C[C@H]1N(C)c1ncnc2[nH]ccc12`, for which the “activity change, negative = cytotoxicity” value was 0.0793% (inactive).

For `Oc1cc(O)cc(/C=C/c2ccc(O)c(O)c2)c1`, the Potency was 8.69 µM (active).

In the case of `CO[C@H]1C(=O)[C@]2(C)[C@@H](OC)C[C@H]3OC[C@@]3(OC(C)=O)[C@H]2[C@H](OC(=O)c2ccccc2)[C@]2(O)C[C@H](OC(=O)[C@H](O)[C@@H](NC(=O)OC(C)(C)C)c3ccccc3)C(C)=C1C2(C)C`, the “activity change, negative = cytotoxicity” value is -18.2% (inactive).

In the case of `Nc1ccc(O)c(C(=O)O)c1`, the “activity change, negative = cytotoxicity” value was -2.4% (inactive).

Take `CC(C(=O)O)c1ccc2c(c1)[nH]c1ccc(Cl)cc12` (stereo not given): the “activity change, negative = cytotoxicity” value is 5.69% (inactive).

As to `COc1ccc(-c2cc(=O)c3c(O)cc(O)cc3o2)cc1O`, the “activity change, negative = cytotoxicity” value is 5.46% (inactive).

As for `CC(=O)OC(C)OC(=O)C(C)c1ccc(-c2ccccc2)c(F)c1` (stereo not given), the “activity change, negative = cytotoxicity” value is 7.3% (inactive).

Turning to `Cc1ccc(O)c(N=Nc2ccccc2)n1`, the Potency was 4.35 µM (active).

In the case of `CN(C)CCCSc1ccccc1NC(=O)/C=C/c1ccccc1`, the “activity change, negative = cytotoxicity” value is 9.71% (inactive).

Regarding `O=c1c2ccccc2nc2n1CCc1c-2[nH]c2ccccc12`, the “activity change, negative = cytotoxicity” value is -15.3% (inactive).

Consider `CCN1CCC(n2cc(CNc3cc(Cl)c4ncc(C#N)c(Nc5ccc(F)c(Cl)c5)c4c3)nn2)CC1`, for which the “activity change, negative = cytotoxicity” value was -4.32% (inactive).

As to `CC(C)(C)COc1ccc(-n2cc(C(=O)O)cn2)cc1C#N`, the “activity change, negative = cytotoxicity” value is -0.262% [at 88.3 µM] (inactive).

In the case of `COc1ccc(CC2=NN3C([C@@H](CCc4ccccc4)[C@@H](C)O)=NC(C)C3C(=O)N2)cc1OC` (stereo not given in full), the “activity change, negative = cytotoxicity” value was 5.6% (inactive).

As to `OCc1ccc(-c2ccc(-c3ccc(CO)s3)o2)s1`, the Potency is 21.8 µM (active).

As to `Cc1nc(N)sc1-c1ccnc(Nc2ccc(N3CCOCC3)cc2)n1`, the “activity change, negative = cytotoxicity” value was 6.28% (inactive).
